Compounds without any hit were thinned out: in the full panel of roughly 79,000, 15% have a hit. Active and inactive are the calls of the source. No stated cut-off is given here; in the data, active means growth inhibition above about 70%; inactive means the rest.
Assays:
[1] = NCI Yeast Anticancer Drug Screen. Data for the rad50 strain (AID 155);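 further: 0% = growth of vehicle-only cultures of the same strain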; details: S. cerevisiae rad50 strain growth inhibition; at 50.0 µM; active compounds read high
Method in brief: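 Readout: growth inhibition relative to vehicle-treated cultures. Compound exposure was carried out in a genetically defined yeast strain deficient in DNA damage repair.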

[2] = NCI Yeast Anticancer Drug Screen. Data for the mec2-1 strain (AID 157); details: S. cerevisiae mec2-1 strain, at 50.0 µM, active compounds read high
Method in brief: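 Each compound was tested on mec2-1 yeast, a strain altered in DNA damage repair or cell cycle control. Growth inhibition is reported relative to vehicle.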

[3] = NCI Yeast Anticancer Drug Screen. Data for the sgs1 mgt1 strain (AID 161);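 further: 0% = growth of cultures given vehicle only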; details: S. cerevisiae sgs1 mgt1 strain, at 50.0 µM, active compounds read high
Method in brief: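 Mutant yeast exposed to compound; growth scored against vehicle-only wells.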

[4] = NCI Yeast Anticancer Drug Screen. Data for the cln2 rad14 strain (AID 165);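 further: 0% = growth equal to vehicle treated cultures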; details: S. cerevisiae cln2 rad14 strain, at 50.0 µM, active compounds read high
Method in brief: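 Test compounds were added to cln2 rad14 yeast cultures; inhibition of growth was then determined by comparison with vehicle treatment.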

[5] = NCI Yeast Anticancer Drug Screen. Data for the bub3 strain (AID 167); details: S. cerevisiae bub3 mutant strain, at 50.0 µM, active compounds read high
Method in brief: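 Readout: yeast growth inhibition, expressed relative to vehicle-only wells. The test organism is a mutant strain from a panel with lesions in DNA repair or checkpoint genes.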

[6] = NCI Yeast Anticancer Drug Screen. Data for the mlh1 rad18 strain (AID 175); details: S. cerevisiae mlh1 rad18 strain growth inhibition; at 50.0 µM; active compounds read high
Method in brief: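 Inhibition values reflect reduced growth of mutant yeast versus vehicle-treated controls following compound exposure; the mutations affect DNA damage repair.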

Measured: growth inhibition

c1ccc(/C2=C(\c3ccccc3)CSSSSC2)cc1
inactive: [1] 68.5% | [2] 48.4% | [3] 45.4% | [4] 43.2% | [5] 62.9%
active: [6] 89%

CCOC(COc1ccc2ccccc2c1)OCC
inactive: [1] -18.6% | [2] 0.5% | [3] 0.55% | [4] -55.7% | [5] 6.9% | [6] -10.1%

O=C1C2CCCC2C1(c1ccccc1)c1ccccc1 (stereo unspecified)
inactive: [1] -7.25% | [2] 38.6% | [3] 64.2% | [4] -36.4% | [5] 49.9% | [6] 10.8%

CC(C)OC(=O)Nc1cccc(C(=O)O)c1
inactive: [1] -6.55% | [2] -6.55% | [3] -2.8% | [4] -14.5% | [5] -16.4% | [6] -0.85%

CSc1n[nH]c(N)c1C(=O)Nc1ccc(C)cc1
inactive: [1] 19.9% | [2] 10.8% | [3] 39.5% | [4] 22.4% | [5] 49.2% | [6] 10.6%

CN=C(C#N)c1ccccc1
inactive: [1] -10.6% | [2] -17.1% | [3] -2.6% | [4] -28.9% | [5] 8.7% | [6] -15.8%

Nc1ccccc1OCC(=O)Nc1c(N)ncnc1N
inactive: [1] 0.4% | [2] -6.35% | [3] 6.85% | [4] 2.95% | [5] 5.9% | [6] -3.8%

CCCCCN(C(=O)c1ccccc1C(=O)N(CCCCC)c1ccccc1)c1ccccc1
inactive: [1] 15.3% | [2] 7.85% | [3] 15.8% | [4] 30.6% | [5] 3.4% | [6] 42%

CC(C)c1nc(N)nc(N)n1
inactive: [1] 4.8% | [2] -23.8% | [3] 5.8% | [4] 12.8% | [5] 1% | [6] -16.8%

O=[N+]([O-])c1ccc(N=C(Nc2ccc([N+](=O)[O-])cc2)c2ccccc2)cc1
inactive: [1] 12.1% | [2] -16.2% | [3] -1.6% | [4] -33.6% | [5] -12.6% | [6] -14.5%

COc1ccc(Cl)cc1NC(=O)Oc1ccccc1C(N)=O
inactive: [1] -1.05% | [2] 43.5% | [3] 24.6% | [4] -12.8% | [5] 40.6% | [6] 3.1%

Nc1c(OS(=O)(=O)c2ccccc2)cccc1OS(=O)(=O)c1ccccc1
inactive: [1] 20.8% | [2] -2.45% | [3] 18.8% | [4] 20.7% | [5] 39.7% | [6] 37.1%

CC(=O)c1ccccc1NC(=O)C(=O)C(C(=O)c1ccc2ccccc2c1)C1OC(=O)c2ccccc21 (stereo unspecified)
inactive: [1] -3.15% | [2] 3.45% | [3] 11.4% | [4] -44.2% | [5] 4.85% | [6] 8.25%

NNC(=O)C1=NN(c2ccccc2)C(=O)C1
inactive: [1] 39.3% | [2] 12.8% | [3] 33.6% | [4] -12.9% | [5] 36.8% | [6] 42.1%

C[C@H]1CCCCC[C@@H]2CC(=O)CC2C(=O)CCC(=O)O1 (stereo partly specified)
inactive: [1] 17.6% | [2] -4.25% | [3] -10.6% | [4] 8.05% | [5] -8.85% | [6] 12.7%

Oc1cccc2nc3ccccc3cc12
inactive: [1] 4.3% | [2] 1.15% | [3] 16.2% | [4] -10% | [5] 3% | [6] 9.6%

COC(=O)C1(C)CCCC2(C)C3=CC(O)C4(C(C)C)OC4C3(O)CCC12 (stereo unspecified)
inactive: [1] -9.4% | [2] -41.6% | [3] -8.15% | [4] 5.65% | [5] -21.9% | [6] -8.2%

O=C1CSC=C(c2ccccc2)O1
inactive: [1] 4.45% | [2] 4.4% | [3] -4.7% | [4] -40.8% | [5] -0.5% | [6] -19.4%

CC(=O)/C(=C/N1CCNC1=S)C(=O)Nc1ccc(Cl)cc1
inactive: [1] -34.5% | [2] -24% | [3] -39.6% | [4] 0.2% | [5] -39.2% | [6] -26.3%

CCN=C(C#N)NCC
inactive: [1] 19.2% | [2] -3.75% | [3] 20.9% | [4] 16.6% | [5] 25.2% | [6] 29.8%

O=c1c2c(nc3n1CCC3)sc1c(O)c(Br)ccc12
inactive: [1] -44.7% | [2] -26.6% | [3] -46.7% | [4] -25.1% | [5] -40% | [6] -52.1%

O=C(c1cccc(Cl)c1)c1cccc2ccccc12
inactive: [1] -1.7% | [2] 5.6% | [3] 19.6% | [4] -37% | [5] 41.9% | [6] -10.2%

COc1cc2ccc3c4cc(OC)c(OC(C)C)cc4cnc3c2cc1OC
inactive: [1] -48.9% | [2] -15.3% | [3] -0.9% | [4] 29.6% | [5] -10.5% | [6] -4.45%

C/C(CCC1CCCCC1)=N/NC(N)=O
inactive: [1] 14.6% | [2] 15.8% | [3] 5.25% | [4] 14.7% | [5] 12.7% | [6] -18.4%

O=C1Cn2c(c3c(nc2=O)CCCC3)N1
inactive: [1] -31.1% | [2] -7.3% | [3] -10.3% | [4] -13.7% | [5] -7.95% | [6] 2.1%

CC(=O)N(c1ccccn1)c1ccccn1
inactive: [1] -15.3% | [2] -10.2% | [3] -19.9% | [4] -54.5% | [5] 0.5% | [6] -31.2%

CCOC(=O)NC(=O)c1cn(CCCCCCCCCCC(=O)NCCCN2CCN(CCCNC(=O)CCCCCCCCCCn3cc(C(=O)NC(=O)OCC)c(=O)[nH]c3=O)CC2)c(=O)[nH]c1=O
inactive: [1] -19.2% | [2] 12.9% | [3] -23.8% | [4] -27.4% | [5] 2.25% | [6] -17.6%

COc1ccc(N(C)S(=O)(=O)c2ccccc2)cc1
inactive: [1] 15.1% | [2] -8.9% | [3] -3.65% | [4] 10.8% | [5] 0.1% | [6] 15.8%

CCCCCCCCCCCCCCCCCC1(c2ccccc2)NC(=O)NC1=O (stereo unspecified)
inactive: [1] 9.5% | [2] 10.3% | [3] 30.5% | [4] 12.9% | [5] 5.8% | [6] -13.1%

O=C1NNC2NC(=O)C3(NN2C1=O)c1ccccc1-c1ccccc13 (stereo unspecified)
inactive: [1] -18% | [2] -21.5% | [3] 0.45% | [4] -5.8% | [5] -11.7% | [6] -15.4%

Cc1c(-c2ccccc2)noc1-n1nnc2ccccc2c1=O
inactive: [1] -7.45% | [2] 29.6% | [3] 11.4% | [4] -42.8% | [5] 48.4% | [6] 9.05%

CCCCCCCCCCCCCCCCCCSc1ccc2ccccc2c1
inactive: [1] 37.5% | [2] -10.5% | [3] 20.4% | [4] -14.1% | [5] 0.6% | [6] -5.7%

O=C1CN(CCN2CCCCC2)CC(=O)N2CCCCN12
inactive: [1] -32% | [2] -7.15% | [3] -8.65% | [4] 9.2% | [5] -5.75% | [6] -10.8%

COc1cc2c(cc1O)CCN[C@@]21CS[C@H]2c3c(OC(C)=O)c(C)c4c(c3C(COC1=O)N1C2C2NC(Cc3cc(C)c(OC)c(O)c32)[C@@H]1O)OCO4 (stereo partly specified)
active: [1] 91.5% | [2] 94% | [3] 93.7% | [4] 91.5% | [5] 92.2% | [6] 91.2%

Cc1ccc(Nc2nc(=O)[nH]c(=O)[nH]2)cc1N
inactive: [1] -11.7% | [2] 1.65% | [3] 20.3% | [4] 11.7% | [5] 27.1% | [6] -54.5%

COc1ccc(C2=Nc3c(nc(SC)[nH]c3=O)NC(c3ccccc3)C2)cc1 (stereo unspecified)
inactive: [1] 9.45% | [2] 9.3% | [3] 19.3% | [4] 6.15% | [5] 28.3% | [6] -3.15%

O=P(O)(O)c1ccccc1Oc1ccccc1
inactive: [1] 7.8% | [2] 7.55% | [3] 26.3% | [4] 29.1% | [5] 8.05% | [6] 6.95%

O=C1c2ccccc2C(=O)N1Cc1ccccc1-c1c2nc(c(-c3ccccc3CN3C(=O)c4ccccc4C3=O)c3ccc([nH]3)c(-c3ccccc3CN3C(=O)c4ccccc4C3=O)c3nc(c(-c4ccccc4CN4C(=O)c5ccccc5C4=O)c4ccc1[nH]4)C=C3)C=C2
inactive: [1] 11.8% | [2] -1.55% | [3] -0.8% | [4] -3.4% | [5] 13.6% | [6] -14%

Cc1c(C(=O)O)sc2ccc([N+](=O)[O-])cc12
inactive: [1] -8.15% | [2] 2.5% | [3] -9.35% | [4] -46.5% | [5] -13.3% | [6] -0.6%

CCOC(=O)C(=O)Cc1ccccn1
inactive: [1] -0.7% | [2] -6.55% | [3] -6.5% | [4] -16.3% | [5] 8.85% | [6] -13.2%

CCCCOC(=O)C1=NNC(=O)C1
inactive: [1] -17.6% | [2] -17.9% | [3] -11.9% | [4] -10.1% | [5] -12.3% | [6] -11.9%
